Screening results: PubChem, National Center for Advancing Translational Sciences (NCATS)
This is a sample that favours compounds with a hit; in the whole collection about 13% have one here.
HCV inh = blocks hepatitis C virus. Potency, µM (top dose mostly 41.8 µM), for the others: at the highest dose activity change, negative = inhibition, actives largely listed as inhibitors. Huh7.5.1 HCVcc-Cre infection, luciferase reporter, 44 h. hit rate 3.4% among 340,000. AID 651820; further: potency means the concentration at half of the fitted maximal effect
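After 44 h co-culture of compound, cells and HCVcc-Cre (~0.5 moi), substrate is added for 15 min at room temperature and luciferase measured over 15 sec. Cells were seeded at 1,000/well and pre-cultured 4 h.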
Pf growth 48h = P. falciparum growth inhibition at 48 hours (one generation) | hit rate 5.9% among 310,000 | P. falciparum luciferase growth in erythrocytes, 48 h | AID 504832 | Potency, µM (top dose mostly 28.7 µM), inactives show top-dose activity change, negative = inhibition, usual class: inhibitors; further: potency means the concentration at half of the fitted maximal effect
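Firefly luciferase activity from engineered P. falciparum reports growth; inhibitors lower the luminescent signal. Cultures contained 2% hematocrit erythrocytes at 0.1% final parasitemia.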
HCMV antiviral = inhibitors of human cytomegalovirus; hit rate 4.5% among 410,000; activity change, negative = inhibition, % at 57.5 µM; AID 1259415; HFF cells, HCMV-luciferase reporter, 72 h; active compounds read low; in the data active means activity change below about -60%; inconclusive means no clear call, values can overlap the other calls; inactive means above about -39%
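Inhibition of viral replication was scored as loss of reporter luminescence in HFFs infected with HCMV-luciferase (MOI 1 PFU/cell) for 72 h; compounds tested at 2 doses, normalized to buffer and Salinomycin controls.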
Pf growth 96h = inhibits malaria parasite growth, 96 h; P. falciparum luciferase reporter growth, 96 h; Potency, µM (doses to about 28.7 µM), inactives show at the highest dose activity change, negative = inhibition, hits mostly inhibitors; hit rate 6.9% among 320,000; AID 504834; further: potency means the concentration at half of the fitted maximal effect
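Two-generation exposure (96 h) targets delayed-death phenotype. Reporter parasites carrying integrated firefly luciferase, in red cells at 2% hematocrit and 0.05% parasitemia final, kept at 37 C, 5% CO2; luminescence loss indicates inhibition.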
An asterisk follows results filed as active; ? = inconclusive; · = not tested or not shown; [ ] = another dose, or the depositor's remark. Unless noted, the call rests on the fitted dose curve; in most records, active means well fitted inhibition curve with a large enough effect; inconclusive means small, poorly fitted or top-dose-only effect, or another doubt; inactive means no such curve, though single readings can be large or run the other way. On the % scale 0 is the no-effect control and ±100 the full control effect.

SMILES | HCV inh | Pf growth 48h | HCMV antiviral | Pf growth 96h
COc1ccc(C)cc1NC(=O)CN1C(=O)CCc2cc(S(=O)(=O)N3CCOCC3)ccc21 | · | · | 33 | ·
COc1cc(CN2CC(=O)N(c3ccc(C)cc3)C2=S)cc(OC)c1OC | ? | 0.83µM* | 31 | -14%
CCNC(=S)N(CCc1c(C)[nH]c2ccc(Cl)cc12)Cc1cccnc1 | -23% | 12µM* | -34 | ?
Cc1ccc(C)c(Cn2c(=O)n(-c3ccc(F)cc3)c(=O)c3sc4ccccc4c32)c1 | · | · | 5 | ·
Cc1ccccc1N1CCN(C(=O)c2ccc(Oc3ccc(C(F)(F)F)cn3)cc2)CC1 | ? | 9.3µM* | -24 | 13µM*
O=C(c1ccc2c(c1)OCO2)N1CC(=O)N2[C@H](C1)[C@@H](c1ccc(Br)cc1)[C@@H]2CO | · | · | -4 | ·
COc1ccc(N(C)S(=O)(=O)c2cccc(C(=O)N3CCN(S(=O)(=O)c4ccc(C)cc4)CC3)c2)cc1 | ? | 5.9µM* | -34 | 2.6µM*
COC(=O)[C@@]1(Cc2ccc(OC)cc2)[C@H]2c3cc(C(=O)N4CCCC4)n(Cc4ccsc4Br)c3C[C@H]2CN1C(=O)c1ccccc1 | · | · | 1 | ·
Cc1cccc(OCCn2c(-c3ccc(Cl)cc3)nc3ccccc3c2=O)c1 | · | · | 22 | ·
COC(=O)c1c(C)[nH]c(C(=O)C(C)OC(=O)c2c(C)noc2C)c1C (stereo unspecified) | ? | ? | -10 | 4.1µM*
Cn1c(SCc2cccnc2)nc2c(c1=O)SCC2 | ? | -2% | -25 | ?
Cc1cccc(N2CCN(c3nnnn3-c3ccccc3)CC2C)c1 (stereo unspecified) | ? | · | 2 | 5.9µM*
CC(C)(C)c1ccc(C2=CSC3=NCCN23)cc1 | -25% | ? | 76 | 0.26µM*
COc1ccc2c3c(n(C)c2c1)[C@@H](CO)N(C)CC31CN(C(=O)CN2CCOCC2)C1 | · | · | 5 | ·
CC1(CCBr)C(=O)N(c2ccccc2)c2ccccc21 (stereo unspecified) | 1% | -13% | 13 | 13µM*
c1ccc2c(c1)C1=NCCN1c1ccccc1-2 | · | · | -103* | ·
OCC(O)C(O)C(O)C(O)CO (stereo unspecified) | · | -19% | · | -2%
COc1ccc(NC(=O)c2cc3c([nH]c2=O)CC(c2ccccc2)CC3=O)cc1 (stereo unspecified) | · | · | 40 | ·
COC1C=COC2(C)Oc3c(C)c(O)c4c(O)c(c(CN5CCN(C)CC5)c(O)c4c3C2=O)NC(=O)C(C)=CC=CC(C)C(O)C(C)C(O)C(C)C(OC(C)=O)C1C (stereo unspecified) | 7% | · | 3 | ·
O=C(CSc1ncc2c(n1)-c1ccccc1N(Cc1ccc(Cl)cc1)S2(=O)=O)c1ccc(Cl)cc1 | · | · | 0 | ·
Cc1cc(NC(=O)c2cc(-c3ccc(Br)cc3)on2)nn1Cc1ccc(Cl)cc1 | · | · | -8 | ·
COc1ccc(CCNC(=O)CC2Nc3cc(C)c(C)cc3NC2=O)cc1OC (stereo unspecified) | -8% | 13µM* | 12 | ·
Cc1cc(C)n(CCN(C)Cc2nc(Cc3ccccc3F)no2)n1 | 12% | 68% | -23 | ?
O=S(=O)(c1ccc(F)cc1)N1CCN=C1SCc1cccnc1 | 6% | -16% | -67* | 22%
CSCCC(NS(=O)(=O)c1ccc(C)cc1)C(=O)NC1CCCCCC1 (stereo unspecified) | -29% | 9.3µM* | -15 | ?
SMILES | HCV inh | Pf growth 48h | HCMV antiviral | Pf growth 96h
O=C(CSc1nc2ccccc2n1Cc1cccc(C(F)(F)F)c1)NCc1ccccc1 | · | · | -14 | ·
CCCn1ncc(CN2CCC(CO)(Cc3ccc(OC)cc3)CC2)c1C | -2% | -3% | -1 | 0.37µM*
Cc1ccc(N2CC(NC(=O)Cc3ccc(F)cc3)CC2=O)cc1C (stereo unspecified) | · | · | -39 | ·
Cc1ccc(CNC(=O)c2cc(=O)c3cc(C)c(C)cc3o2)cc1 | · | · | -1 | ·
Cc1ccc(-c2nc(C3CCN(S(=O)(=O)c4ccc(C(C)(C)C)cc4)CC3)no2)cc1 | 18% | · | -98* | 2.9µM*
CC12CCC(C(=O)NCc3ccccc3)(OC1=O)C2(C)C (stereo unspecified) | 16% | 13% | 2 | -2%
Cc1cc2c(cc1C)NC(CC(=O)NCc1ccccc1)C(=O)N2 (stereo unspecified) | ? | ? | -109* | 21%
Oc1c(Br)cc(Br)cc1Oc1ccc(Br)cc1Br | -20%[8.37 µM] | ? | · | 15µM*
CN(C)CCCN(Cc1cc2cc3c(cc2[nH]c1=O)OCO3)C(=S)Nc1cccc(Cl)c1 | 10µM* | ? | ? | ?
CCOC(=O)c1cccn1C1C(=O)N(Cc2ccc(C(C)C)cc2)c2c(F)cccc21 (stereo unspecified) | · | · | -35 | ·
Cc1cccc(C(=O)NC(=O)Nc2ccc(-c3cc(C(F)(F)F)nn3-c3ccccc3)cc2)c1 | · | · | 5 | ·
COc1ccc(S(=O)(=O)N2CCN(CC(=O)Nc3cc(Cl)ccc3Cl)CC2)cc1 | -15% | -9% | -71* | 10%
Cc1ccc(-c2cn3cccnc3n2)cc1NC(=O)c1c(-c2ccccc2Cl)noc1C | ? | ? | -11 | 37%
CCOc1ccc2ncc(S(=O)(=O)c3ccccc3)c(N3CCC4(CC3)OCCO4)c2c1 | 1% | 13µM* | ? | 10µM*
Cc1cc(C)n(-c2nc3ccccc3nc2N2CCN(c3cccc(C)c3C)CC2)n1 | · | · | 15 | ·
O=C(/C=C(\Nc1cccc(Cl)c1)c1ccccc1)c1ccccc1 | · | · | 198 | ·
O=C(CN1C2=NCCN2c2ccccc21)c1ccco1 | -3% | · | -1 | 13µM*
COc1ccc(-c2nc3ccccc3c(C(=O)Nc3ccc(S(=O)(=O)Nc4cc(C)on4)cc3)c2C)cc1 | -14% | 10µM* | · | ?
CC(C)C(=O)c1cn(Cc2ccccc2C#N)c2ccccc12 | ? | 5% | 4 | 3%
CCc1ccccc1NC(=O)Nc1nnc(N(C)Cc2ccccc2)s1 | · | · | 10 | ·
O=C(Nc1cccc(NC(=O)c2cccnc2)c1)c1cccnc1 | 1% | 8% | -4 | 72%
O=S(=O)(c1ccc2ccccc2c1)N1CCN(c2ccc(O)cc2)CC1 | ? | · | -66* | ·
CC(C)C[C@H]1C(=O)N2CCC[C@H]2[C@]2(O)O[C@](NC(=O)[C@@H]3C=C4c5cccc6[nH]c(Br)c(c56)CC4N(C)C3)(C(C)C)C(=O)N12 (stereo partly specified) | -1% | 2.3µM* | -17 | 4.1µM*
COc1ccc(C2C(C(=O)Nc3cccnc3)=C(C)Nc3nc(-c4cccs4)nn32)cc1 (stereo unspecified) | -11% | 12µM* | 124 | ?
Cc1nnc(SCC(=O)N2CCN(S(=O)(=O)c3ccccc3)CC2)s1 | 27% | -2% | -36 | -7%
SMILES | HCV inh | Pf growth 48h | HCMV antiviral | Pf growth 96h
O=C(CSc1nc2nccnc2c(=O)n1CCc1c[nH]c2ccccc12)Nc1ccc(F)cc1 | · | · | -63* | ·
CCN(C(=O)CN1CCN(c2ccc(O)cc2)CC1)c1c(N)n(Cc2ccccc2)c(=O)[nH]c1=O | 18% | ? | -5 | 4.7µM*
O=C(Nc1ccc(N2CCN(C(=O)c3ccco3)CC2)cc1)c1cc(Br)ccc1Cl | ? | 13µM* | -33 | 10µM*
Cc1cccc(-n2ncc(C(=O)NC3CCCC3)c2C2CCN(C(=O)OC(C)(C)C)CC2)c1 | 3% | 1.5µM* | -17 | ?
CC(C)CCOC(=O)c1c(N)n(CC2CCCO2)c2nc3ccccc3nc12 (stereo unspecified) | ? | ? | ? | 8%
Cc1ccc(Cl)cc1N1CCN(C(=O)C2(S(=O)(=O)c3ccc(Cl)cc3)CC2)CC1 | 14µM* | ? | 31 | 42%
